Counter-ions that a name gives are not always drawn. ± gives the uncertainty stated by the source.

For the assay, the system named is Caenorhabditis elegans N2. The assay is described as follows: food intake (mean delta OD600 / animal over 72 h) with 50 uM loxapine co-treatment (OD600 units per animal); higher = more food eaten (less suppression of loxapine-induced hyperphagia). The conditions noted are these: first compound 33 µM, loxapine concentration 50 µM. As for the experimental part:
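C. elegans N2 adults (FUDR-sterilised, day 1) in 96-well plates fed gamma-irradiated bacteria. Each library drug (MedChemExpress FDA-approved library) at 33 uM was combined with loxapine at 50 uM. Food intake was measured as bacterial clearance: the change in OD600 from day 1 to 72 h, normalised per animal (mean over 14-21 wells of about 10-12 worms). Drugs flagged for bacterial lysis or sickness were excluded by the authors.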
With `O=C(O)CCCCCCCC(=O)O` [azelaic acid] + CN1CCN(C2=Nc3ccccc3Oc3ccc(Cl)cc32)CC1 [loxapine], the food intake was determined as 0.0259 ± 0.018.
Take `CCOc1ccccc1OCCN[C@H](C)Cc1ccc(OC)c(S(N)(=O)=O)c1` [tamsulosin] + CN1CCN(C2=Nc3ccccc3Oc3ccc(Cl)cc32)CC1 [loxapine]: the food intake is 0.022 ± 0.0032.
`C#C[C@]1(O)CC[C@H]2[C@@H]3CCC4=CC(=O)CC[C@@H]4[C@H]3C(=C)C[C@@]21CC` [etonogestrel] + CN1CCN(C2=Nc3ccccc3Oc3ccc(Cl)cc32)CC1 [loxapine]: the food intake was 0.0244 ± 0.012.
Next, `CC=CC(=O)N(CC)c1ccccc1C` [crotamiton] + CN1CCN(C2=Nc3ccccc3Oc3ccc(Cl)cc32)CC1 [loxapine]: 0.0223 ± 0.002; `O=C(C1CCCCC1)N1CC(=O)N2CCc3ccccc3C2C1` (stereo not given) [praziquantel] + CN1CCN(C2=Nc3ccccc3Oc3ccc(Cl)cc32)CC1 [loxapine]: 0.0224 ± 0.0023.
Take `FC(F)(F)C(Cl)Br` (stereo not given) [halothane] + CN1CCN(C2=Nc3ccccc3Oc3ccc(Cl)cc32)CC1 [loxapine]: the food intake came to 0.0227 ± 0.0031.
Turning to `OCCN1C[C@H](O)[C@@H](O)[C@H](O)[C@H]1CO` [miglitol] + CN1CCN(C2=Nc3ccccc3Oc3ccc(Cl)cc32)CC1 [loxapine], the food intake is 0.0214 ± 0.005.
For `C1CCN2C[C@@H]3C[C@@H](CN4CCCC[C@@H]34)[C@H]2C1` [(-)-sparteine (sulfate pentahydrate)] + CN1CCN(C2=Nc3ccccc3Oc3ccc(Cl)cc32)CC1 [loxapine] the value was 0.0235 ± 0.0013; for `CC(C)(C)C(=O)OCOC(=O)[C@@H]1N2C(=O)[C@@H](/N=C/N3CCCCCC3)[C@H]2SC1(C)C` [pivmecillinam (hydrochloride)] + CN1CCN(C2=Nc3ccccc3Oc3ccc(Cl)cc32)CC1 [loxapine], 0.0244 ± 0.0027.
On to `CS(=O)(=O)c1ccc([C@@H](O)[C@@H](CO)NC(=O)C(Cl)Cl)cc1` [thiamphenicol] + CN1CCN(C2=Nc3ccccc3Oc3ccc(Cl)cc32)CC1 [loxapine], for which the food intake was 0.0228 ± 0.0025.
For `CCOC(=O)c1c(CSc2ccccc2)n(C)c2cc(Br)c(O)c(CN(C)C)c12` [arbidol (hydrochloride)] + CN1CCN(C2=Nc3ccccc3Oc3ccc(Cl)cc32)CC1 [loxapine] the value was 0.0227 ± 0.0057; for `CN1C2=CC(=O)/C(=N\NC(N)=O)C=C2CC1S(=O)(=O)O` (stereo not given) [carbazochrome (sodium sulfonate)] + CN1CCN(C2=Nc3ccccc3Oc3ccc(Cl)cc32)CC1 [loxapine], 0.0296 ± 0.0057.
For `C=CC[N+]1([C@H]2C[C@H]3[C@@H]4CC[C@H]5C[C@H](O)[C@@H](N6CCOCC6)C[C@]5(C)[C@H]4CC[C@]3(C)[C@H]2OC(C)=O)CCCC1` [rocuronium (bromide)] + CN1CCN(C2=Nc3ccccc3Oc3ccc(Cl)cc32)CC1 [loxapine] the value was 0.0231 ± 0.0029; for `CC(C)(C)C(=O)C(Oc1ccc(Cl)cc1)n1ccnc1` (stereo not given) [climbazole] + CN1CCN(C2=Nc3ccccc3Oc3ccc(Cl)cc32)CC1 [loxapine], 0.0235 ± 0.012; for `CC(=O)O[C@H]1CC[C@H]2[C@@H]3CCc4cc(O)ccc4[C@H]3CC[C@]12C` [b-estradiol 17-acetate] + CN1CCN(C2=Nc3ccccc3Oc3ccc(Cl)cc32)CC1 [loxapine], 0.0213 ± 0.0046.
With `Cn1c(=O)c2nc[nH]c2n(C)c1=O` [theophylline] + CN1CCN(C2=Nc3ccccc3Oc3ccc(Cl)cc32)CC1 [loxapine], the food intake amounted to 0.00971 ± 0.011.
Consider `O=c1n(CCCN2CCN(c3cccc(Cl)c3)CC2)nc2ccccn12` [trazodone (hydrochloride)] + CN1CCN(C2=Nc3ccccc3Oc3ccc(Cl)cc32)CC1 [loxapine], for which the food intake was 0.0285 ± 0.035.
For `COC(=O)Nc1nc2cc([S+]([O-])c3ccccc3)ccc2[nH]1` (stereo not given) [oxfendazole] + CN1CCN(C2=Nc3ccccc3Oc3ccc(Cl)cc32)CC1 [loxapine] the value was 0.0214 ± 0.0037; for `CC[C@H]1OC(=O)C[C@@H](O)[C@H](C)[C@@H](O[C@@H]2O[C@H](C)[C@@H](O[C@H]3C[C@@](C)(O)[C@@H](O)[C@H](C)O3)[C@H](N(C)C)[C@H]2O)[C@@H](CC=O)C[C@@H](C)C(=O)/C=C/C(C)=C/[C@@H]1CO[C@@H]1O[C@H](C)[C@@H](O)[C@@H](OC)[C@H]1OC` [Tylosin] + CN1CCN(C2=Nc3ccccc3Oc3ccc(Cl)cc32)CC1 [loxapine], 0.0219 ± 0.0051.
For `CCc1ccc(CCOc2ccc(CC3SC(=O)NC3=O)cc2)nc1` (stereo not given) [pioglitazone (hydrochloride)] + CN1CCN(C2=Nc3ccccc3Oc3ccc(Cl)cc32)CC1 [loxapine] the value was 0.0215 ± 0.0041; for `COc1c(N2C[C@@H]3CCCN[C@@H]3C2)c(F)cc2c(=O)c(C(=O)O)cn(C3CC3)c12` [moxifloxacin (hydrochloride)] + CN1CCN(C2=Nc3ccccc3Oc3ccc(Cl)cc32)CC1 [loxapine], 0.0216 ± 0.0034; for `O=c1[nH]c(=O)n([C@H]2C[C@H](O)[C@@H](CO)O2)cc1I` [idoxuridine] + CN1CCN(C2=Nc3ccccc3Oc3ccc(Cl)cc32)CC1 [loxapine], 0.0176 ± 0.0026.
For `CC(C)(Oc1ccc(CCNC(=O)c2ccc(Cl)cc2)cc1)C(=O)O` [bezafibrate] + CN1CCN(C2=Nc3ccccc3Oc3ccc(Cl)cc32)CC1 [loxapine] the value was 0.0212 ± 0.0034.
Regarding `CC(=O)C1C(=O)C=C(C)OC1=O` (stereo not given) [dehydroacetic acid] + CN1CCN(C2=Nc3ccccc3Oc3ccc(Cl)cc32)CC1 [loxapine], the food intake stood at 0.0214 ± 0.0043.
As for `Cc1cc(C)c2c(c1)[C@@H](N(Cc1cc(C(F)(F)F)cc(C(F)(F)F)c1)c1nnn(C)n1)CCCN2C[C@H]1CC[C@H](C(=O)O)CC1` [Evacetrapib] + CN1CCN(C2=Nc3ccccc3Oc3ccc(Cl)cc32)CC1 [loxapine], the food intake amounted to 0.0229 ± 0.0033.
For `Cc1nc(C)c(Cl)c(O)c1Cl` [clopidol] + CN1CCN(C2=Nc3ccccc3Oc3ccc(Cl)cc32)CC1 [loxapine], the food intake amounted to 0.0241 ± 0.0032.
On to `CCCC(=O)Nc1ncnc2c1ncn2[C@@H]1O[C@@H]2COP(=O)(O)O[C@H]2[C@H]1OC(=O)CCC` [bucladesine (calcium salt)] + CN1CCN(C2=Nc3ccccc3Oc3ccc(Cl)cc32)CC1 [loxapine], for which the food intake was 0.022 ± 0.0033.
Turning to `CNC(=O)[C@H](Cc1c[nH]c2ccccc12)NC(=O)[C@@H](CC(=O)NO)CC(C)C` + CN1CCN(C2=Nc3ccccc3Oc3ccc(Cl)cc32)CC1 [loxapine], the food intake is 0.0195 ± 0.0054.
For `CC1(C)O[C@@H]2C[C@H]3[C@@H]4CCC5=CC(=O)C=C[C@]5(C)[C@@]4(F)[C@@H](O)C[C@]3(C)[C@]2(C(=O)CO)O1` [triamcinolone (acetonide)] + CN1CCN(C2=Nc3ccccc3Oc3ccc(Cl)cc32)CC1 [loxapine], the food intake was found to be 0.0224 ± 0.0033.
As to `Cc1cc(C2CCCCC2)n(O)c(=O)c1` [ciclopirox] + CN1CCN(C2=Nc3ccccc3Oc3ccc(Cl)cc32)CC1 [loxapine], the food intake was 0.0218 ± 0.0041.
Turning to `CC(=O)Nc1ncc([N+](=O)[O-])s1` [nithiamide] + CN1CCN(C2=Nc3ccccc3Oc3ccc(Cl)cc32)CC1 [loxapine], the food intake was 0.0244 ± 0.0027.
For `CC(=O)CCCCn1c(=O)c2c(ncn2C)n(C)c1=O` [pentoxifylline] + CN1CCN(C2=Nc3ccccc3Oc3ccc(Cl)cc32)CC1 [loxapine] the value was 0.0226 ± 0.002; for `Fc1ccc([C@@H]2CCNC[C@H]2COc2ccc3c(c2)OCO3)cc1` [paroxetine (hydrochloride)] + CN1CCN(C2=Nc3ccccc3Oc3ccc(Cl)cc32)CC1 [loxapine], 0.0221 ± 0.0043; for `CCCc1nn(C)c2c(=O)[nH]c(-c3cc(S(=O)(=O)N4CCN(C)CC4)ccc3OCC)nc12` [sildenafil (citrate)] + CN1CCN(C2=Nc3ccccc3Oc3ccc(Cl)cc32)CC1 [loxapine], 0.024 ± 0.0028.
Take `CC(=O)N1CCN(c2ccc(OCC3COC(Cn4ccnc4)(c4ccc(Cl)cc4Cl)O3)cc2)CC1` (stereo not given) [ketoconazole] + CN1CCN(C2=Nc3ccccc3Oc3ccc(Cl)cc32)CC1 [loxapine]: the food intake amounted to 0.0239 ± 0.0034.
Take `O=C1NC(=O)C(c2ccccc2)(c2ccccc2)N1` [phenytoin] + CN1CCN(C2=Nc3ccccc3Oc3ccc(Cl)cc32)CC1 [loxapine]: the food intake is 0.0218 ± 0.0037.
As to `C[N+](C)(C)CCCCCC[N+](C)(C)C` [hexamethonium (bromide)] + CN1CCN(C2=Nc3ccccc3Oc3ccc(Cl)cc32)CC1 [loxapine], the food intake stood at 0.0215 ± 0.0099.
As to `Nc1nc2c(ncn2COC(CO)CO)c(=O)[nH]1` [ganciclovir] + CN1CCN(C2=Nc3ccccc3Oc3ccc(Cl)cc32)CC1 [loxapine], the food intake was 0.0236 ± 0.0019.
In the case of `CC(C)[C@H](N)C(=O)OCCOCn1cnc2c(=O)nc(N)[nH]c21` [valacyclovir (hydrochloride)] + CN1CCN(C2=Nc3ccccc3Oc3ccc(Cl)cc32)CC1 [loxapine], the food intake turned out to be 0.0213 ± 0.0096.
Consider `O=NN(CCCl)C(=O)NC1CCCCC1` [Lomustine] + CN1CCN(C2=Nc3ccccc3Oc3ccc(Cl)cc32)CC1 [loxapine], for which the food intake was determined as 0.0248 ± 0.0039.

Source of the values: the supplement of paper PMC6288085.
